ChEMBL document CHEMBL1961873, “Compounds: GSK PKIS; Assays: Nanosyn kinase panel” (2012)

Key:
[1] = molecular target: T1, Inhibitor of nuclear factor kappa-B kinase subunit epsilon (Homo sapiens) (UniProt Q14164); conditions: at 1 µM;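 also: reported values are averaged percent inhibition figures against human IKKε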
T1 sequence (whole entry): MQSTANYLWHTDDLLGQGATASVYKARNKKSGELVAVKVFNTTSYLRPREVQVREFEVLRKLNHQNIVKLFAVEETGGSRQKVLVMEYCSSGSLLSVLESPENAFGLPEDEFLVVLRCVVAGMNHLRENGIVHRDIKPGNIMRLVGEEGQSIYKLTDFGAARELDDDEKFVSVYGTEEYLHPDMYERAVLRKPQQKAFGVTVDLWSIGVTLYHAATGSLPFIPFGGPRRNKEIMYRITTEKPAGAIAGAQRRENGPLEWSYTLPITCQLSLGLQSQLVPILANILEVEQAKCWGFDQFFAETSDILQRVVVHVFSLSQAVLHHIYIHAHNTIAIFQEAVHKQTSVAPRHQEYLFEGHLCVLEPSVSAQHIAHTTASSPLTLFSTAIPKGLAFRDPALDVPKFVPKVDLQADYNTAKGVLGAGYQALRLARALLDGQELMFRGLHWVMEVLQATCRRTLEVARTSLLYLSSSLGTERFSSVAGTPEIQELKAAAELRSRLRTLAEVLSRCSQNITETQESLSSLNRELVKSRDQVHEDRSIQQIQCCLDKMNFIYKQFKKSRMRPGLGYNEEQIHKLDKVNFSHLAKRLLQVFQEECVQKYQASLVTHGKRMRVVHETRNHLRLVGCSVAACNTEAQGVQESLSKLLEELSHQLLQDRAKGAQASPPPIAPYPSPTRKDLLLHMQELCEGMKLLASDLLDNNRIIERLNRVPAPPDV

[2] = molecular target: T2, Serine/threonine-protein kinase Nek1 (Homo sapiens) (UniProt Q96PY6); conditions: at 0.1 µM
T2 sequence (whole entry): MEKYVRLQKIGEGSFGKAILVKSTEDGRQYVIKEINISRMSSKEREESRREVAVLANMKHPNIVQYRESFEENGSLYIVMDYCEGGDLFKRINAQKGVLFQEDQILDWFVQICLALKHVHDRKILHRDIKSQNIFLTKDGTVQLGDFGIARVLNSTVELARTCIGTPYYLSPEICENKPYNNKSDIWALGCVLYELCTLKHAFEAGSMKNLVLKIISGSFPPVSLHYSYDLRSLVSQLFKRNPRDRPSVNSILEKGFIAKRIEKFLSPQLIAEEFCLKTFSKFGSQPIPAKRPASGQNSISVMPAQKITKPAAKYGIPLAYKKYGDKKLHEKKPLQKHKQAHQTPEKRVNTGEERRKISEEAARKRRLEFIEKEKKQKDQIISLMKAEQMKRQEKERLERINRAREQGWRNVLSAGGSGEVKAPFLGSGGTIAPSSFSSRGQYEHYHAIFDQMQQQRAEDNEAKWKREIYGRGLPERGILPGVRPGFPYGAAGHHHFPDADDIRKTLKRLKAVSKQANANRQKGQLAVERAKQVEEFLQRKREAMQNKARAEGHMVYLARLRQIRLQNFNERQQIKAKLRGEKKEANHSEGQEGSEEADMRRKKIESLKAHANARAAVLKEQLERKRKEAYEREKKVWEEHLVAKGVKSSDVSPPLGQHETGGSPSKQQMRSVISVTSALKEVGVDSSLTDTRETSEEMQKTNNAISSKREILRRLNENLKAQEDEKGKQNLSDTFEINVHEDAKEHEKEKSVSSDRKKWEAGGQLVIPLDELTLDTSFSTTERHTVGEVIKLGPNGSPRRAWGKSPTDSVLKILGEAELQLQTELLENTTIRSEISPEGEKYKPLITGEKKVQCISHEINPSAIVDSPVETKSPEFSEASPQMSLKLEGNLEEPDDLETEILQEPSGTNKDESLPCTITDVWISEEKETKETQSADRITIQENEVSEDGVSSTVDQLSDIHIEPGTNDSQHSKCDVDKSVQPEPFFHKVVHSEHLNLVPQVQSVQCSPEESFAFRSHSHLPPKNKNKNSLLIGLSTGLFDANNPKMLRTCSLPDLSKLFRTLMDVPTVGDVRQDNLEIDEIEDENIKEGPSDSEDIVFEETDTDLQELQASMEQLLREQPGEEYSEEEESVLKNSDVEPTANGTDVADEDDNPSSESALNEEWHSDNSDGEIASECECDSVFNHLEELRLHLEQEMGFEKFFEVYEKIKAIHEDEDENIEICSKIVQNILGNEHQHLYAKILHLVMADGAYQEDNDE

[3] = molecular target: T2, Serine/threonine-protein kinase Nek1 (Homo sapiens); conditions: at 1 µM
[4] = molecular target: T3, Serine/threonine-protein kinase Nek2 (Homo sapiens) (UniProt P51955); conditions: at 0.1 µM
T3 sequence (whole entry): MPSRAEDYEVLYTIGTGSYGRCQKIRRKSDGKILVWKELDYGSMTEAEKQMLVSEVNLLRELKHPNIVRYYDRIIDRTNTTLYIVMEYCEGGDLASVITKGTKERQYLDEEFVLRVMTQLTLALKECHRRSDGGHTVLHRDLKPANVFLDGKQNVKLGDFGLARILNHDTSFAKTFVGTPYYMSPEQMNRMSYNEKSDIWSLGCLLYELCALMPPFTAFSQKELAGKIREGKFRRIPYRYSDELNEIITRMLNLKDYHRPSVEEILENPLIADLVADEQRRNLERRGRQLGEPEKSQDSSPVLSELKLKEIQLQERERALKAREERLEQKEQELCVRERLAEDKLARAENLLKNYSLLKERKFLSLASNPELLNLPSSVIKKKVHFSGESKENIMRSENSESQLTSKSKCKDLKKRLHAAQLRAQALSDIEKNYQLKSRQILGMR

[5] = molecular target: T3, Serine/threonine-protein kinase Nek2 (Homo sapiens); conditions: at 1 µM
[6] = molecular target: Serine/threonine-protein kinase Nek6 (Homo sapiens) (UniProt Q9HC98); conditions: at 0.1 µM
[7] = molecular target: Serine/threonine-protein kinase Nek6 (Homo sapiens) (UniProt Q9HC98); conditions: at 1 µM
[8] = molecular target: Serine/threonine-protein kinase Nek7 (Homo sapiens) (UniProt Q8TDX7); conditions: at 0.1 µM
[9] = molecular target: Serine/threonine-protein kinase Nek7 (Homo sapiens) (UniProt Q8TDX7); conditions: at 1 µM
[10] = molecular target: T4, Serine/threonine-protein kinase Nek9 (Homo sapiens) (UniProt Q8TD19); conditions: at 0.1 µM
T4 sequence (whole entry): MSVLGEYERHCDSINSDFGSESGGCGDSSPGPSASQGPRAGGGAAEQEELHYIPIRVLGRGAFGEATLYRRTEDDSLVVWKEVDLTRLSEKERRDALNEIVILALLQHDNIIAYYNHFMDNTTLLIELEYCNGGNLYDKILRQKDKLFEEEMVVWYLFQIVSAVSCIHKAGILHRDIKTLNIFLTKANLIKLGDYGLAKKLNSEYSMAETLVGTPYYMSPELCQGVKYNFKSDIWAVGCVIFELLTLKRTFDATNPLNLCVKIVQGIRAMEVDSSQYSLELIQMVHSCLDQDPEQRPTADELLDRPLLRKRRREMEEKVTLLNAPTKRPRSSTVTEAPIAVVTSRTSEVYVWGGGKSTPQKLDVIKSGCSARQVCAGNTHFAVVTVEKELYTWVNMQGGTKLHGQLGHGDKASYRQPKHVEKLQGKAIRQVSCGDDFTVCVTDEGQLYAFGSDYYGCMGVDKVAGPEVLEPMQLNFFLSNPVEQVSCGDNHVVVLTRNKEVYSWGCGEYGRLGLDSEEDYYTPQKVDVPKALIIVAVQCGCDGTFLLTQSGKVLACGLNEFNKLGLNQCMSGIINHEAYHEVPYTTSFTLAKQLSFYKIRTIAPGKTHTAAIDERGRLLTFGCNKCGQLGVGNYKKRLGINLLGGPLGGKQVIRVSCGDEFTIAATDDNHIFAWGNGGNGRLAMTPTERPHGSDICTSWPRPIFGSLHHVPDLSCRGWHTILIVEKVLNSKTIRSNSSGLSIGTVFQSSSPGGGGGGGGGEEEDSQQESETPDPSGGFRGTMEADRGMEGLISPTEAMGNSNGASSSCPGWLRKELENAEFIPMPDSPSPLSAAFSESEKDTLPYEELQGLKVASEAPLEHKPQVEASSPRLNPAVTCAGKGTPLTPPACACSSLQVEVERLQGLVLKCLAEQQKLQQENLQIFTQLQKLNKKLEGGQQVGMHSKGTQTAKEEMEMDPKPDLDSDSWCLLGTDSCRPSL

[11] = molecular target: T4, Serine/threonine-protein kinase Nek9 (Homo sapiens); conditions: at 1 µM
[12] = molecular target: Serine/threonine-protein kinase PLK1 (Homo sapiens) (UniProt P53350); conditions: at 0.1 µM
[13] = molecular target: Serine/threonine-protein kinase PLK1 (Homo sapiens) (UniProt P53350); conditions: at 1 µM
[14] = molecular target: T5, Dual specificity protein kinase TTK (Homo sapiens) (UniProt P33981); conditions: at 0.1 µM
T5 sequence (whole entry): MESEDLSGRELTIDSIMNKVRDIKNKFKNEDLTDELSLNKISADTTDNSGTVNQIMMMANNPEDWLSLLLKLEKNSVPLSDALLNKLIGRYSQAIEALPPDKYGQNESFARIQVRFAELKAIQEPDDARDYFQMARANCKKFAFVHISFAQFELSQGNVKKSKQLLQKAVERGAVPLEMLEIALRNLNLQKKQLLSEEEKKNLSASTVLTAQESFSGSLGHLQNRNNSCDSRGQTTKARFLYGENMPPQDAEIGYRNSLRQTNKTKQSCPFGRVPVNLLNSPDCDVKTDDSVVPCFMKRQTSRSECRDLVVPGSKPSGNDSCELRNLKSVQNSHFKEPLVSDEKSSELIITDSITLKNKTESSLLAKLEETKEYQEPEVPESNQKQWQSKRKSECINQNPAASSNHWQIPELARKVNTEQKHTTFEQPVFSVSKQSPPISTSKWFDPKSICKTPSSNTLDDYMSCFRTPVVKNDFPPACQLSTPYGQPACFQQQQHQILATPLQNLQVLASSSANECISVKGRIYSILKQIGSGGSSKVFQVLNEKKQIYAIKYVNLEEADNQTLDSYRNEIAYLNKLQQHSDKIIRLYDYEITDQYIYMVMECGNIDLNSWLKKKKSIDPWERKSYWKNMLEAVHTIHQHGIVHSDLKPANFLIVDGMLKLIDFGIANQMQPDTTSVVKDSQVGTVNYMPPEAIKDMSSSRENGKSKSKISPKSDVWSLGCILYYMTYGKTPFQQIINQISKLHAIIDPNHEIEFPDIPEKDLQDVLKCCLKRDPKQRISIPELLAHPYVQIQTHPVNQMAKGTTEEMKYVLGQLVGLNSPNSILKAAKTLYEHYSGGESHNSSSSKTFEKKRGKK

[15] = test system: T6, Receptor-type tyrosine-protein kinase FLT3 (Homo sapiens), P36888 [D835Y]; conditions: at 1 µM
T6 sequence (whole entry): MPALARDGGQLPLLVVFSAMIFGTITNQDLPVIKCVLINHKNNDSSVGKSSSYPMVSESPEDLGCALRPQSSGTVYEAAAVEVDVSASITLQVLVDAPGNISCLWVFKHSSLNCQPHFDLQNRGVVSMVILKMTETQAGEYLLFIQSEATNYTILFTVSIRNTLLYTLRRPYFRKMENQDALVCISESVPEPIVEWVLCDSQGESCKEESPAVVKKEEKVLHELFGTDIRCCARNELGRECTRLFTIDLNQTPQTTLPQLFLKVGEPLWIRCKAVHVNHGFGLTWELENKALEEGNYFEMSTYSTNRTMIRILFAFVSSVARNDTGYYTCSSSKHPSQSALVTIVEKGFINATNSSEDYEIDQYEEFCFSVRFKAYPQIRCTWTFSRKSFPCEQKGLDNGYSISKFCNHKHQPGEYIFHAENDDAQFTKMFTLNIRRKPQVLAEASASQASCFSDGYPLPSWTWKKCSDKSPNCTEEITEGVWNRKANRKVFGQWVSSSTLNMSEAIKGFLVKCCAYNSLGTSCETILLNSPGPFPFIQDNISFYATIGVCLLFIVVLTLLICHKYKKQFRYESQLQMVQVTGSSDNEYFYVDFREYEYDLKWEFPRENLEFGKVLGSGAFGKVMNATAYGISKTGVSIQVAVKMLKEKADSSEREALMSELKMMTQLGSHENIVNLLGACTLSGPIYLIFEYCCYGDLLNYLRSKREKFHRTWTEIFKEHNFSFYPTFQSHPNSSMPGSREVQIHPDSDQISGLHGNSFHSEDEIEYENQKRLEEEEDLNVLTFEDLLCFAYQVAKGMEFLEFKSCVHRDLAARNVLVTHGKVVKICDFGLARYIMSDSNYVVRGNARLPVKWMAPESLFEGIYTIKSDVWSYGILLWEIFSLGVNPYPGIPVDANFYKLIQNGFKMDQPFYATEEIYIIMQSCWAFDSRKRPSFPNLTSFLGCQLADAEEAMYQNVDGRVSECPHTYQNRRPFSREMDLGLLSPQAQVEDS

[16] = molecular target: Vascular endothelial growth factor receptor 3 (Homo sapiens) (UniProt P35916); conditions: at 0.1 µM
[17] = molecular target: Vascular endothelial growth factor receptor 3 (Homo sapiens) (UniProt P35916); conditions: at 1 µM
[18] = molecular target: Macrophage colony-stimulating factor 1 receptor (Homo sapiens) (UniProt P07333); conditions: at 0.1 µM
[19] = molecular target: Macrophage colony-stimulating factor 1 receptor (Homo sapiens) (UniProt P07333); conditions: at 1 µM
[20] = molecular target: Tyrosine-protein kinase Fyn (Homo sapiens) (UniProt P06241); conditions: at 0.1 µM
Chain of Tyrosine-protein kinase Fyn (Homo sapiens) (P06241 2-537 limits assumed): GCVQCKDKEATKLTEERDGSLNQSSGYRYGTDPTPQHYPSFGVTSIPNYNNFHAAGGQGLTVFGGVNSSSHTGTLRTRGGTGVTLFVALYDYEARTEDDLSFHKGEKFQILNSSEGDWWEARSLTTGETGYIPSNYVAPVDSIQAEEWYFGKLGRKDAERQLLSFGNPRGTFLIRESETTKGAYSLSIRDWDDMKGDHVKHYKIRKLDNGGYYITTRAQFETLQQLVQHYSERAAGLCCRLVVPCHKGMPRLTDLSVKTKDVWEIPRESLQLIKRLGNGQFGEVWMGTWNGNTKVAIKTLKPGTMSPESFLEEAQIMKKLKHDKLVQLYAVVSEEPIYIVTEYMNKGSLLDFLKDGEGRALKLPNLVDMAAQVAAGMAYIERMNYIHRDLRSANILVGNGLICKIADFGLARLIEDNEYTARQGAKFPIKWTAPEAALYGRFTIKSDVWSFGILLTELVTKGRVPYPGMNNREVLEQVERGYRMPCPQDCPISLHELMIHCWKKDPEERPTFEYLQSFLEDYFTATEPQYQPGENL

Chain of Serine/threonine-protein kinase Nek6 (Homo sapiens) (Q9HC98 whole entry): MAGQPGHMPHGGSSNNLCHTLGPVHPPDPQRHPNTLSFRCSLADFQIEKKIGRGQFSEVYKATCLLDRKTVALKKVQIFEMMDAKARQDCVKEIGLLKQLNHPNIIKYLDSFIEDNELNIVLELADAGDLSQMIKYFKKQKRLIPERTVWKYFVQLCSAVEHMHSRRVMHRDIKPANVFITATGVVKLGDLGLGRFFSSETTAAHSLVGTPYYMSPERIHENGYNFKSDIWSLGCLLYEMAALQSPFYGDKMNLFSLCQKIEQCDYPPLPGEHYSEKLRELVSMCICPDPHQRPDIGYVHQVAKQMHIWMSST
Chain of Serine/threonine-protein kinase Nek7 (Homo sapiens) (Q8TDX7 whole entry, looked up): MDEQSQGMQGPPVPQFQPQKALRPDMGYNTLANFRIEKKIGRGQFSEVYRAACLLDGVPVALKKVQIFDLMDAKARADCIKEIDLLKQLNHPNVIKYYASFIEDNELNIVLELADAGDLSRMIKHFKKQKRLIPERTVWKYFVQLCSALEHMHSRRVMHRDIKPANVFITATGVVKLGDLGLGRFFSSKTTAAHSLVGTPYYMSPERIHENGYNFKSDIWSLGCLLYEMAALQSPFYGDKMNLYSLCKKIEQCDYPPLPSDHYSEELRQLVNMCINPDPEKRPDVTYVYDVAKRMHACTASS
Chain of Macrophage colony-stimulating factor 1 receptor (Homo sapiens) (P07333 whole entry): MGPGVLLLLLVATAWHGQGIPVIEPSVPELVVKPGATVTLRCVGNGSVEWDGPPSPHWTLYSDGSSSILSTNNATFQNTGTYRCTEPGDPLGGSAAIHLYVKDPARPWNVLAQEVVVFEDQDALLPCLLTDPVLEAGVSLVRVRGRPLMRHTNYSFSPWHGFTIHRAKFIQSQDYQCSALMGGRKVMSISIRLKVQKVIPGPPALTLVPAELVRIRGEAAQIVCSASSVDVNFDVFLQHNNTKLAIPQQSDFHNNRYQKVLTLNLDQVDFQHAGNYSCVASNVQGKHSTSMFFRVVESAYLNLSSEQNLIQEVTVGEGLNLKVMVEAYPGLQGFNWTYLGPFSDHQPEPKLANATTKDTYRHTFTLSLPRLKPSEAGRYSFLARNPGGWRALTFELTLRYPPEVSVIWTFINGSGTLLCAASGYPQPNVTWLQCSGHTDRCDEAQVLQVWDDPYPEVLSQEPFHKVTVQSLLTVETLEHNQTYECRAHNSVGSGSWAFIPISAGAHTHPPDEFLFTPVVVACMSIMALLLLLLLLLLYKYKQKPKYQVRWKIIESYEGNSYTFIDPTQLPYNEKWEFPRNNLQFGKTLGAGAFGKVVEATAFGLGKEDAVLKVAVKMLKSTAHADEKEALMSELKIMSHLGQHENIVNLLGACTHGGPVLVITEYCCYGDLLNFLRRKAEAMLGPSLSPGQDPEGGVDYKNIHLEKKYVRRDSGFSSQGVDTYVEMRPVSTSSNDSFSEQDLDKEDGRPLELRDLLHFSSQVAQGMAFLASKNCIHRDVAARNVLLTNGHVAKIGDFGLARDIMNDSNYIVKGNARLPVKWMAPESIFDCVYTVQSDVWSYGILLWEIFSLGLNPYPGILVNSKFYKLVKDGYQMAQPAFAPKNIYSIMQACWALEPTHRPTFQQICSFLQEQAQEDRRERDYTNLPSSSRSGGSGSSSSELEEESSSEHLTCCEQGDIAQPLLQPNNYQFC
Chain of Vascular endothelial growth factor receptor 3 (Homo sapiens) (P35916 whole entry): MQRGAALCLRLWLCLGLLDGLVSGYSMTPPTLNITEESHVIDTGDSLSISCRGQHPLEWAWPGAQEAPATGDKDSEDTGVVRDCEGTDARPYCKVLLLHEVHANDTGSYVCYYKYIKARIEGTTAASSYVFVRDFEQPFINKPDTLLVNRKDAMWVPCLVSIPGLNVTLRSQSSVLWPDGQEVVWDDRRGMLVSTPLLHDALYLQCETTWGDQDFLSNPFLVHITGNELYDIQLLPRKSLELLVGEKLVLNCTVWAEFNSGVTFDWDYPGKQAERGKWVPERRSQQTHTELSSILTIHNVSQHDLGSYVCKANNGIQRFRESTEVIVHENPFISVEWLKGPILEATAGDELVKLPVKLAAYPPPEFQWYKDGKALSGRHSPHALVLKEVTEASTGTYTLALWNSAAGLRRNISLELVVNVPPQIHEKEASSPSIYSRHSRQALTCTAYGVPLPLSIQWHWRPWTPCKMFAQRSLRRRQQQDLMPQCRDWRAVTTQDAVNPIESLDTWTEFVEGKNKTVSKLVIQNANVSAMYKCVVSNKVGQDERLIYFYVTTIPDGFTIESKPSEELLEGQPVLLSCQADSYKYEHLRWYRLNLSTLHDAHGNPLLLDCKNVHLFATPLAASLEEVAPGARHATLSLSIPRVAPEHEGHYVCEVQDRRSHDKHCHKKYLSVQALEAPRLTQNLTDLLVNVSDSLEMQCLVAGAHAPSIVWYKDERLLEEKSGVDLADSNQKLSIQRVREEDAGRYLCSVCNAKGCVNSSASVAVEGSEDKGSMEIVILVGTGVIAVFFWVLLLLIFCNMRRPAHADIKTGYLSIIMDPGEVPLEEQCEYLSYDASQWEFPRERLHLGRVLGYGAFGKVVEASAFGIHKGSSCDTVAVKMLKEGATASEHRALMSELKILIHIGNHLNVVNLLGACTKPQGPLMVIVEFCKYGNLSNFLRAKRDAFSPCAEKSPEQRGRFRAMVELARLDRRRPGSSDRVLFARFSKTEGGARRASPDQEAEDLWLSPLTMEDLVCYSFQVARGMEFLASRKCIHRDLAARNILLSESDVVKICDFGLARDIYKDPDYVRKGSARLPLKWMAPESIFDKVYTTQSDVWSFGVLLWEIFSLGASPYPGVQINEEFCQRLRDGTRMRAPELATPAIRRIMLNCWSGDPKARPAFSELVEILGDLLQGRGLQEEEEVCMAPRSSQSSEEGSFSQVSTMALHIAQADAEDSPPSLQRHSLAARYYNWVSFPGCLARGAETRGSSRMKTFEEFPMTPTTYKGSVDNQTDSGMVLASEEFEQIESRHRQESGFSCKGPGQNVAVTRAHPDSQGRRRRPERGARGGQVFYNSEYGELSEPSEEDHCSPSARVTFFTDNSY
Chain of Serine/threonine-protein kinase PLK1 (Homo sapiens) (P53350 whole entry): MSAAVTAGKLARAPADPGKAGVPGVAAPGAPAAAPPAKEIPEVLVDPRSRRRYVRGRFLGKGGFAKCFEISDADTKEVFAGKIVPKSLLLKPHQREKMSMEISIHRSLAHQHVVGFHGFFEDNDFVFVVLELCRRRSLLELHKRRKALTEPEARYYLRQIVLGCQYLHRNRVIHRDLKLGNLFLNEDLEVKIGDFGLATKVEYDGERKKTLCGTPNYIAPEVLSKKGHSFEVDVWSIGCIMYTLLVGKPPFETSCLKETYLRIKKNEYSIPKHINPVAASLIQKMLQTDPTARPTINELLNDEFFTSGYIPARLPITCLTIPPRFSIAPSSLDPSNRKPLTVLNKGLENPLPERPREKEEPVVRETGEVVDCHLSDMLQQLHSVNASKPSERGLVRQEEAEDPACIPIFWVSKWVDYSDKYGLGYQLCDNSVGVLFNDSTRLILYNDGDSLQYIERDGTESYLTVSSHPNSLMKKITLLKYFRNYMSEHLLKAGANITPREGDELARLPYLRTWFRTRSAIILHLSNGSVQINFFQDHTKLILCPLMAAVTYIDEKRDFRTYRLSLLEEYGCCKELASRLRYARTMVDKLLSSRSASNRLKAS

SMILES	inhibition [1]	inhibition [2]	inhibition [3]	inhibition [4]	inhibition [5]	inhibition [6]	inhibition [7]	inhibition [8]	inhibition [9]	inhibition [10]	inhibition [11]	inhibition [12]	inhibition [13]	inhibition [14]	inhibition [15]	inhibition [16]	inhibition [17]	inhibition [18]	inhibition [19]	inhibition [20]
CN1CCC(n2cnc(-c3ccc(F)cc3)c2-c2ccnc(N)n2)CC1	7.06%	-0.73%	0.96%	2.43%	2.64%	2.5%	2.17%	3.21%	3.4%	7.9%	11.4%	2.4%	0.91%	5.14%	1.95%	1.56%	2.31%	2.19%	6.29%	0.4%
CCn1c(-c2nonc2N)nc2cnc(Oc3cccc(NC(=O)c4ccc(N(C)C)cc4)c3)cc21	14.1%	1.17%	4.28%	2.85%	1.24%	0.89%	2.25%	3.09%	1.46%	7.55%	5.29%	1.86%	1.97%	3.52%	0.83%	0.61%	2.01%	-0.02%	0.23%	1.66%
CC(=O)Nc1cccc(C#Cc2cncnc2Nc2ccc(OCc3cccc(F)c3)c(Cl)c2)c1	-0.15%	1.85%	1.3%	1.33%	2.68%	1.9%	1.16%	2.97%	2.6%	1.96%	2.42%	2.3%	2.89%	3.58%	-2.98%	2.87%	3.83%	0.82%	4.6%	0.68%
